Experimental data: PubChem BioAssay (EPA / NIEHS)
Records with an inconclusive call do not appear. More than one record can exist for a structure, and the calls need not agree. The source made the active and inactive calls. How the source made its calls: active means hit-call score of the fitted dose curve at least 0.9, where 1 is the maximum; inconclusive means response in the unintended direction; inactive means score below 0.9.

target: bovine Estrogen Receptor (ER), ESR1 (gene 407238) (UniProt P49884); test: NVS_NR_bER: NovaScreen (NVS) Nuclear Receptor Binding Assay for bovine Estrogen Receptor (ER) (AID 2283345);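 further: actives lower the bound radioligand count which means they displace the ER ligand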
Sequence (P49884 whole entry, looked up): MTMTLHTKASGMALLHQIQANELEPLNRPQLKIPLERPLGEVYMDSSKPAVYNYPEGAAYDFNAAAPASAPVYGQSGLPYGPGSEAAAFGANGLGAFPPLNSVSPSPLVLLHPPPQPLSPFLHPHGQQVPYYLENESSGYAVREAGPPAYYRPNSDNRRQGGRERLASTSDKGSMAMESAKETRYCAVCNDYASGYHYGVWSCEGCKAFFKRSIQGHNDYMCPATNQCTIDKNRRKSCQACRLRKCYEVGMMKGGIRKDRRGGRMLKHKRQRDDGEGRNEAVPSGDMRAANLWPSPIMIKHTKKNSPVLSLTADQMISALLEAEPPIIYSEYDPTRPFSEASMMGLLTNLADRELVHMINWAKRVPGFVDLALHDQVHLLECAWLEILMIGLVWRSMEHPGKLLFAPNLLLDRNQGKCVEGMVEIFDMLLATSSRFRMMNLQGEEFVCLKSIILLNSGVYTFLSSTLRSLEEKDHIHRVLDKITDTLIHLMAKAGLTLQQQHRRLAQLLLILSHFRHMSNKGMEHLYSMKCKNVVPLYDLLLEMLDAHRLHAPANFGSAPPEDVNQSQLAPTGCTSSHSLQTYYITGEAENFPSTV
Protocol: NVS_NR_bER is a biochemical, single-readout assay that uses extracted gene-proteins from Bovine uterine membranes in a tissue-based cell-free assay. Measurements were taken 18 hours after chemical dosing in a 96-well plate.NVS_NR_bER is one of one assay component(s) measured or calculated from the NVS_NR_bER assay. It is designed to make measurements of radioligand binding, a form of binding reporter, as detected with scintillation counting signals by Lysate-based radiodetection technology.Data from the assay component NVS_NR_bER was analyzed into 1 assay endpoint. This assay endpoint, NVS_NR_bER, was analyzed in the positive analysis fitting direction relative to DMSO as the negative control and baseline of activity. Using a type of binding reporter, loss-of-signal activity can be used to understand changes in the binding as they relate to the gene ESR1. Furthermore, this assay endpoint can be referred to as a primary readout, because the performed assay has only produced 1 assay endpoint. To generalize the intended target to other relatable targets, this assay endpoint is annotated to the nuclear receptor intended target family, where the subfamily is steroidal.
Binding assays used specific radioligands (tritiated, iodinated) with non-radioactive competitive displacement ligands in agonist or antagonist protocols (as indicated) and various reference compounds and inhibitors to titrate specific binding to receptors and transporters. Most enzyme assays (CYPs, kinases, phosphatases, proteases, HDACs) used recombinant protein and specific substrates (fluorescence mostly, some colorimetric and radioactive) and inhibitors, followed by a biochemical separation of substrate and product. All assays for the biochemical HTS were initially run in duplicate at a single concentration (10 uM for CYP450 assays and 25 uM for all others). […] Each assay was run with positive and negative controls, and concurrent controls on every plate. The follow-up (secondary) screen tested active chemical-pairs in concentration series, as well as a few additional assays not tested in the primary screen, some selected negative inactives, and several cases re-run in the concentration series for confirmatory purposes.

Structure (SMILES)	outcome	AC50
NS(=O)(=O)C(F)(F)C(F)(F)C(F)(F)C(F)(F)C(F)(F)C(F)(F)C(F)(F)C(F)(F)F	inactive	
Cc1cc(-c2ccc(N)c(C)c2)ccc1N		0.0481 µM (active)
O=C(O)C(F)(F)C(F)(F)C(F)(F)C(F)(F)C(F)(F)C(F)(F)C(F)(F)C(F)(F)C(F)(F)F	inactive	
CC(C)(O)C(=O)Nc1ccc([N+](=O)[O-])c(C(F)(F)F)c1	inactive	
CCCCCCCCCC[N+](C)(C)CCCCCCCCCC	inactive	
CO/C=C(/C(=O)OC)c1ccccc1COc1cccc(C(F)(F)F)n1	inactive	
CCC(C)(c1ccc(O)cc1)c1ccc(O)cc1	inactive	341 nM (active) [middle of 4 runs]
ClC(Cl)=C(c1ccc(Cl)cc1)c1ccc(Cl)cc1	inactive	
C[C@]12CCC(=O)C=C1CC[C@@H]1[C@@H]2CC[C@]2(C)C(=O)CC[C@@H]12		25 µM (active)
CCCCCCCCOC(=O)c1ccccc1C(=O)OCCCCCCCC	inactive	
Clc1ccc(C(c2ccccc2Cl)C(Cl)(Cl)Cl)cc1 (stereo not drawn)	inactive	
CCCCCCCCCc1ccc(O)cc1	inactive	
CCC(=O)O[C@H]1CC[C@H]2[C@@H]3CCC4=CC(=O)CC[C@]4(C)[C@H]3CC[C@]12C	inactive	
CC(C)(c1ccccc1)c1ccc(O)cc1		11.5 µM (active) [middle of 4 runs]
Cc1cc(O)ccc1Cl	inactive	
O=C(O)C(F)(F)C(F)(F)C(F)(F)C(F)(F)C(F)(F)C(F)(F)C(F)(F)C(F)(F)F	inactive	
O=NN(c1ccccc1)c1ccccc1	inactive	
CC(c1ccc(O)cc1)(c1ccc(O)cc1)c1ccc(O)cc1		3.72 µM (active)
C[C@]12CCC(=O)C=C1CC[C@@H]1[C@@H]2CC[C@@]2(C)[C@H]1CC[C@]2(C)O	inactive	
Oc1c(Cl)c(Cl)c(Cl)c(Cl)c1Cl	inactive	
CCOCCOC(C)=O	inactive	
Oc1ccc(Cl)cc1Cl	inactive	
